Calls of active or inactive are those of the source. Unless noted, the rule behind the calls is not given here.
Columns and labels:
[1] = HepG2 liver cancer cell viability effects, profiling panel, resazurin fluorescence, 24 h, PK04 Diversity Set (AID 1172); conditions: higher = more signal
[2] = basal S. cerevisiae growth modulation, no modifier, primary screen, OD600, strain BY4716, 24 h, basal condition (AID 1173); conditions: OD600, 24 h, higher = more signal, called active from +8 up or from −8 down
[3] = MM1S myeloma cell viability, profiling panel, resazurin fluorescence, basal, 24 h, PK04 Diversity Set (AID 1174); conditions: higher = more signal, called active from +8 up or from −8 down;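 note: MM1S multiple myeloma cell line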
[4] = molecular target: Dihydroorotate dehydrogenase (quinone), mitochondrial (Plasmodium falciparum (isolate 3D7)) (UniProt Q08210); experiment: PfDHODH enzyme inhibitors, primary screen, biochemical, C-terminal His tag, absorbance 600 nm (AID 1175); conditions: DCIP absorbance 600 nm, higher = more signal, called active from +8 up or from −8 down;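 note: recombinant parasite enzyme with a five histidine tag at its C terminus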
[5] = P. aeruginosa biofilm formation inhibitors, primary screen, strain PAO1, LB-PBS medium, absorbance 600 nm (AID 1176); conditions: P. aeruginosa PAO1 growth/biofilm, A600, 12 h; higher = more signal
[6] = S. cerevisiae RM11-1a growth modifiers, primary screen, strain RM11-1a, OD600, basal, 24 h (AID 1177); conditions: OD600, 24 h, higher = more signal, called active from +8 up or from −8 down;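 note: cultures grown under basal conditions with no added stressor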
[7] = E. coli acrAB mutant growth effects, primary screen, E. coli filamentation inducers, strain DRC39, OD650, 24 h (AID 1178); conditions: higher = more signal, called active from +8 up or from −8 down;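 note: growth measured as culture turbidity by optical density at 650 nm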
[8] = E. coli acrAB mutant growth effects, primary screen, E. coli filamentation inducers, strain DRC39, OD650, 48 h (AID 1179);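 note: screen aims at cell division blockers that make cells filament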; conditions: E. coli DRC39 delta-acrAB growth, higher = more signal, called active from +8 up or from −8 down
[9] = RPMI8226 myeloma cell viability, profiling panel, resazurin fluorescence, basal, 24 h, PK04 Diversity Set (AID 1180); conditions: higher = more signal;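 note: RPMI8826 multiple myeloma cell line at 5000 cells per well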
[10] = molecular target: E3 ubiquitin-protein ligase XIAP (Homo sapiens) (UniProt P98170); experiment: XIAP binders, primary screen, biophysical, small-molecule microarray, fluorescence 635 nm (AID 1181); conditions: small-molecule microarray binding, higher = more signal;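 note: score merges 667 nm emission and signal to noise over triplicate slides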
[11] = test system: XIP peptide (Xip251-270) binding; experiment: small-molecule binders of XIP peptide, primary screen, biochemical, small-molecule microarray, fluorescence 635/667 nm, 0.1 µg/mL protein (AID 1182); conditions: fluorescent protein binding, 635 nm, higher = more signal, called active from +8 up or from −8 down
XIP peptide (Xip251-270) = experiment: small-molecule binders of XIP peptide, primary screen, biochemical, small-molecule microarray, fluorescence 635/667 nm, 0.5 µg/mL protein (AID 1183); conditions: small-molecule microarray binding, fluorescence 635 nm; higher = more signal
[12] = Plasmodium falciparum growth inhibition, primary screen, strain 3D7, DAPI fluorescence, 100 nL (AID 1184);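 note: parasites grown inside human red blood cells in medium with human serum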; conditions: P. falciparum 3D7 growth, 3 d, higher = more signal
[13] = molecular target: Homeobox protein Hox-A13 (Mus musculus) (UniProt Q62424); experiment: inhibitors of HoxA13-DNA binding, primary screen, biochemical, fluorescence polarization, labeled oligonucleotide (AID 1185); conditions: 15 min, higher = more signal, called active from +8 up or from −8 down
[14] = inhibitors of hydroxyurea-induced Chk1 phosphorylation, primary screen, imaging, HeLa, phospho-Chk1 antibody, percent positive cells (AID 1186); conditions: hydroxyurea-induced phospho-Chk1 immunofluorescence imaging, higher = more signal
[15] = inhibitors of hydroxyurea-induced Chk1 phosphorylation, primary screen, imaging, HeLa, phospho-Chk1 nuclear intensity (AID 1187); conditions: hydroxyurea-induced phospho-Chk1 immunofluorescence imaging, higher = more signal

Chain of E3 ubiquitin-protein ligase XIAP (Homo sapiens) (P98170 whole entry, looked up): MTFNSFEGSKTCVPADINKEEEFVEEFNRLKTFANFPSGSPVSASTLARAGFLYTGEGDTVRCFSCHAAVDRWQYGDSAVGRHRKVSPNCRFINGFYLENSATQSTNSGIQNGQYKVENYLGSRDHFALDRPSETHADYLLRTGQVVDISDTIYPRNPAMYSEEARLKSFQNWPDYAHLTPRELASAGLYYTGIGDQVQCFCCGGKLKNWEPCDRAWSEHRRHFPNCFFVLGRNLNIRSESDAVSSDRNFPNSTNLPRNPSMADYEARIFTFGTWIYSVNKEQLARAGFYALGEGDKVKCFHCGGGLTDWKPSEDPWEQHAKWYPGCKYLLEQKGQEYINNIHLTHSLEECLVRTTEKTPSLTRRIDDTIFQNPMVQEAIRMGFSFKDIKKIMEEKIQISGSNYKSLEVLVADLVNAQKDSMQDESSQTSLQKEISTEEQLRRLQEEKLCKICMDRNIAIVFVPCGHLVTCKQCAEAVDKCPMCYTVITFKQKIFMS
Chain of Dihydroorotate dehydrogenase (quinone), mitochondrial (Plasmodium falciparum (isolate 3D7)) (Q08210 whole entry, looked up): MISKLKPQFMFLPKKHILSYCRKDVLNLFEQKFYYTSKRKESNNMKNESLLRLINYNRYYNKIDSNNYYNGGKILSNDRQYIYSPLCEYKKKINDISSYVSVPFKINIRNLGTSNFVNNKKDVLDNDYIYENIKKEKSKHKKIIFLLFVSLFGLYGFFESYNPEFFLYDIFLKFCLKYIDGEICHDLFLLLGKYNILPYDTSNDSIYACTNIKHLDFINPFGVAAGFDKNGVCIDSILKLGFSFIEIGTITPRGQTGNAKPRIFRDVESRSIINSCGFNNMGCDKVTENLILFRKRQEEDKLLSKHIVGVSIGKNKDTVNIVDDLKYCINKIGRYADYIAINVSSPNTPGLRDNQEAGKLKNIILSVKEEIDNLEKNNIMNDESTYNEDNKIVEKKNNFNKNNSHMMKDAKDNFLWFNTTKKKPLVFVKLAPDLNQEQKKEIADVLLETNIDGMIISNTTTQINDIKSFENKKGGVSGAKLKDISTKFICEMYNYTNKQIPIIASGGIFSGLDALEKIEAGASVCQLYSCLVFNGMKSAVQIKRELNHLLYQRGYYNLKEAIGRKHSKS
Chain of Homeobox protein Hox-A13 (Mus musculus) (Q62424 whole entry, looked up): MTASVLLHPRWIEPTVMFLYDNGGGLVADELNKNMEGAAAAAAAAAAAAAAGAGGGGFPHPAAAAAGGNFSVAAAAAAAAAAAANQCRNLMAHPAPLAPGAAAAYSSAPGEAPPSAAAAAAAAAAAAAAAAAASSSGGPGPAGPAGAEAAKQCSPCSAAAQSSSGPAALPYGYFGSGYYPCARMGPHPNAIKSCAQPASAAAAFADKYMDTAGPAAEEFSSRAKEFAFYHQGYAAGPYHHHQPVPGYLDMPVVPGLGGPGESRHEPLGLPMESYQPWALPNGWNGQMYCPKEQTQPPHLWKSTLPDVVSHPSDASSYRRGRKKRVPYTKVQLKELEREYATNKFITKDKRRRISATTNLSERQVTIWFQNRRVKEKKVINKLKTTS

SMILES	z-score [1]	z-score [2]	z-score [3]	composite z-score [4]	z-score [5]	z-score [6]	z-score [7]	z-score [8]	z-score [9]	composite z-score [10]	composite z-score [11]	composite z-score (XIP peptide (Xip251-270))	z-score [12]	z-score [13]	z-score [14]	z-score [15]
C=C(C)[C@@H]1CC=C(C(O)C2C=CC3C(=O)N(C)C(=O)C3N2Nc2ccccc2)CC1 (stereo partly specified)	-0.709	0.773 (inactive)	-1.03 (inactive)	0.849 (inactive)	0.751 (inactive)	1.45 (inactive)	-0.683 (inactive)	-0.472 (inactive)	-0.581	0.0688	0.469 (inactive)	0.147	-0.0575	-4.59 (inactive)	-0.63 (inactive)	-0.968 (inactive)
CC#CC(=O)Oc1ccccc1C=CC(=O)OCC	1.86	-10.4 (active)	0.302 (inactive)	-0.155 (inactive)	1.21 (inactive)	-1.34 (inactive)	0.23 (inactive)	0.51 (inactive)	0.485	-0.162	0.0524 (inactive)	0.106	-0.418	-2.38 (inactive)	0.367 (inactive)	0.195 (inactive)
C=C(CCCC)/C(=C/C[C@@H](OC(=O)c1ccncc1)c1ccc(OCCO)cc1)c1cc(C(=O)OC)ccc1OC	0.691	1.1 (inactive)	0.234 (inactive)	-0.265 (inactive)	-0.39 (inactive)	0.826 (inactive)	0.885 (inactive)	0.868 (inactive)	0.572	-0.141	0.35 (inactive)	0.565	-2.8	-3.62 (inactive)	-0.377 (inactive)	0.106 (inactive)
Cc1ccc(S[C@]2(C(=O)NCCCN(C)C)CC(=O)N(Cc3ccccc3C(F)(F)F)[C@@H]2c2ccc(CO)cc2)cc1	-0.758	-0.362 (inactive)	0.515 (inactive)	-0.0819 (inactive)	-0.0807 (inactive)	-0.329 (inactive)	0.252 (inactive)	0.164 (inactive)	0.119	-0.267	0.0209 (inactive)	-0.328	-1.02	-1.25 (inactive)	-0.0292 (inactive)	0.135 (inactive)
COC(=O)[C@@]1(Cc2ccc(OC)cc2)[C@H]2c3cc(C(=O)N4CCCC4)n(Cc4ccc(O)c(OC)c4)c3C[C@H]2CN1C(=O)c1ccccc1	-1.76	1.19 (inactive)	-0.431 (inactive)	0.191 (inactive)	0.591 (inactive)	0.609 (inactive)	-0.446 (inactive)	-0.0429 (inactive)	-2.77	0.227	1.29 (inactive)	0.575	-1.65	-4.69 (inactive)	0.449 (inactive)	0.27 (inactive)
CC(C)=CCN[C@H](CO)c1ccccc1	-0.347	-6.22 (inactive)	-0.362 (inactive)	-2.14 (inactive)	-0.517 (inactive)	-0.17 (inactive)	-0.387 (inactive)	-1.49 (inactive)	-0.974	0.213	-0.0202 (inactive)	-0.319	-1.72	0.039 (inactive)	0.257 (inactive)	-0.0254 (inactive)
COCCOC(=O)N1C(=O)[C@@]2(c3cc(C#CCC(C(=O)OC)C(=O)OC)ccc31)[C@H](C(=O)Nc1nc3ccccc3s1)[C@H]1C(=O)O[C@H](c3ccccc3)[C@H](c3ccccc3)N1[C@@H]2c1ccccc1OCCO	-0.397	1.3 (inactive)	-1.38 (inactive)	-0.715 (inactive)	2.96 (inactive)	2.8 (inactive)	0.0871 (inactive)	0.642 (inactive)	-0.39	0.109	1.95 (inactive)	0.813	-1.8	3.19 (inactive)	0.0747 (inactive)	0.233 (inactive)
CN1C(=O)C2C=CC(C(O)c3ccccc3)N(N(c3ccccc3)c3ccccc3)C2C1=O (stereo unspecified)	-0.112	0.833 (inactive)	-0.728 (inactive)	0.0002 (inactive)	0.226 (inactive)	0.579 (inactive)	-0.854 (inactive)	0.139 (inactive)	-0.323	0.259	-0.274 (inactive)	-0.0284	0.796	-1.72 (inactive)	0.812 (inactive)	0.606 (inactive)
CC(=O)n1cc(C(O)C2C=CC3C(=O)N(c4ccccc4)C(=O)C3N2Nc2ccc([N+](=O)[O-])cc2)c2ccccc21 (stereo unspecified)	-0.768	-0.199 (inactive)	-1.15 (inactive)	0.835 (inactive)	1.25 (inactive)	0.241 (inactive)	-1.34 (inactive)	-0.885 (inactive)	-0.669	-0.0391	1.15 (inactive)	0.87	-0.306	-4.3 (inactive)	0.541 (inactive)	-0.219 (inactive)
O=C(OCc1ccccc1)C1=CCC2c3[nH]c4ccccc4c3C(=O)C1N2S(=O)(=O)c1ccccc1[N+](=O)[O-] (stereo unspecified)	-0.106	1.57 (inactive)	-1.2 (inactive)	-0.386 (inactive)	0.381 (inactive)	0.714 (inactive)	-1.04 (inactive)	-1.43 (inactive)	-0.878	-0.113	-0.0884 (inactive)	-0.0191	-1.07	-1.47 (inactive)	-0.824 (inactive)	-1.44 (inactive)
C=C(COC)/C(=C/C[C@@H](OC(C)=O)c1ccc(OCCO)cc1)c1cnc2ccccc2c1	0.638	-1.39 (inactive)	0.748 (inactive)	-5.97 (inactive)	-0.128 (inactive)	-1.49 (inactive)	1.06 (inactive)	0.968 (inactive)	0.371	0.241	-0.263 (inactive)	0.554	-3.23	-6.01 (inactive)	0.136 (inactive)	-0.201 (inactive)
